Our source for the Potency, activity, negative = cell killing and activity change, negative = cytotoxicity values is PubChem BioAssay (NCATS).

Where “and” joins values, the source holds several entries; their conditions need not be identical. Identical values can stand only once. Results filed as inconclusive are left out. A number with no mark means an inactive call. Calls of active or inactive are those of the source. Calls come from the whole dose curve; as a rule, active = well fitted curve in the direction sought with a large enough effect; inconclusive = small, poorly fitted or top-dose-only effect, or another doubt; inactive = no such curve, though single readings can be large; an effect the other way counts as inactive or inconclusive.

For one assay, the system named is Es-2. Briefly: Primary qHTS to identify gynecologic anti-cancer compounds using libraries of approved drugs and bioactive compounds (AID 1345084). Note: nearly all actives have a fitted effect of over 55% in size. To be noted: Gynecologic cancer cell panel viability, ATPlite luminescence, 48 h; series mostly up to 57.5 µM. In a few lines:
(§1)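 Five-point cytotoxicity, 48 h drug exposure at 37 C, 5% CO2, on cells seeded 16 h beforehand. ATP content read by ATPlite luminescence.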

The subject of the next assay is HeLa. The assay is described as above. As to conditions: Gynecologic cancer cell panel viability, ATPlite luminescence, 48 h; series mostly up to 57.5 µM. The method, boiled down: as §1
In general terms: Cellular ATP, detected with luciferase, serves as a proxy for viable cell number.

Another assay concerns Hek293T. Described as above. To be noted: Gynecologic cancer cell panel viability, ATPlite luminescence, 48 h, control line for the selectivity index; series mostly up to 57.5 µM. The method, boiled down:
as §1

The subject of a further assay is JEG-3. Described as above. As to conditions: Gynecologic cancer cell panel viability, ATPlite luminescence, 48 h; series mostly up to 57.5 µM. The method, boiled down:
as §1

The next assay has as its system OV90. The assay is described as above. As to conditions: Gynecologic cancer cell panel viability, ATPlite luminescence, 48 h; series mostly up to 57.5 µM. In a few lines:
as §1

In another assay the test system is PA-1. The assay is described as above. As to conditions: Gynecologic cancer cell panel viability, ATPlite luminescence, 48 h; series mostly up to 57.5 µM. In a few lines:
as §1

A further assay deals with SKOV3. The description is as above. To be noted: Gynecologic cancer cell panel viability, ATPlite luminescence, 48 h; series mostly up to 57.5 µM. In a few lines:
as §1

The next assay concerns Tov-21-G. The description is as above. To be noted: Gynecologic cancer cell panel viability, ATPlite luminescence, 48 h; series mostly up to 57.5 µM. The method, boiled down:
as §1

For a further assay, the system named is Tov112D. The description is as above. As to conditions: Gynecologic cancer cell panel viability, ATPlite luminescence, 48 h; series mostly up to 57.5 µM. The method, boiled down: as §1
Assay [1] in a line: Drug repurposing screens with cells derived from glioblastoma tumor samples (AID 1345199). Note: nearly all actives have a fitted effect of over 40% in size. Note: potency is the fitted concentration of half-maximal effect. To be noted: GBM patient neurospheres viability, ATP luminescence, 48 h. In a few lines: (§2)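 Four patient lines of CD133+ GBM neurospheres were screened at several concentrations; hits were retested in those lines plus three slower-growing GBM lines, using 48-hour treatment and ATP-based viability.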

In a further assay the test system is astro. The description is as above. As to conditions: viability, ATP luminescence, 48 h; series mostly up to 45.9 µM. In a few lines:
as §2

Where [2] appears, read: at 45.9 µM (top of the series), tumour line B.
[3] abbreviates: at 45.9 µM (top of the series), tumour line D.
Setting [4] is: at 46.1 µM (top of the series), tumour line C.
The mark [5] stands for this setting: at 20 µM (top of the series), tumour line C.
The mark [6] stands for this setting: at 21.2 µM (top of the series), tumour line B.
The mark [7] stands for this setting: at 21.2 µM (top of the series), tumour line D.
Where [8] appears, read: at 46 µM (top of the series), tumour line A.
Where [9] appears, read: at 21.3 µM (top of the series), tumour line A.
% is set by controls: 0 for no effect and ±100 for the full control effect.

In the case of `CCCCS(=O)(=O)N[C@@H](Cc1ccc(OCCCCC2CCNCC2)cc1)C(=O)O`, the Potency result with Es-2, in the assay on HeLa, in the assay on Hek293T, in the assay on JEG-3, with OV90 and in the assay with PA-1 was “inactive” in each case. Moreover, the Potency result in the assay on SKOV3, in the assay on Tov-21-G and in the assay on Tov112D was “inactive” each time. Also, the activity, negative = cell killing was -17.7% in [1] (setting [2]), -22% in [1] (setting [3]) and -12.3% in assay [1] (setting [4]). Further, the Potency in assay [1] (tumour line A) was 11.2 µM (active).

As to `CN1CCN(C(c2ccccc2)c2ccccc2)CC1`, the Potency result with Es-2, in the assay on HeLa, in the assay on Hek293T, with JEG-3, with OV90 and with PA-1 was “inactive” in each case. Further, the Potency result in the assay on SKOV3, with Tov-21-G and in the assay on Tov112D was “inactive” each time. Besides, the activity, negative = cell killing in assay [1] (setting [5]) is -1.97%; in [1] (setting [6]) it was -1.95%; in [1] (setting [7]) it was -26.8%.

Turning to `CC(=O)Nc1c(I)cc(I)c(C(=O)O)c1I`, the Potency entry in the assay on Es-2, in the assay with HeLa, with Hek293T, in the assay with JEG-3, with OV90 and in the assay with PA-1 was “inactive” in each case. Moreover, the Potency result in the assay on SKOV3, in the assay with Tov-21-G, in the assay on Tov112D and in the assay on astro was “inactive” in each case. The activity, negative = cell killing in assay [1] (setting [2]) is -18.2%; in [1] (setting [3]), -1.85%; in assay [1] (setting [8]) it was -31.3%; in assay [1] (setting [4]) it was 23.7%.

As to `CCn1cc(C(=O)O)c(=O)c2cnc(N3CCCC3)nc21`, the activity change, negative = cytotoxicity in the assay with Es-2 is 0.873% [at 11.6 µM]; with HeLa it was -17.6% [at 11.6 µM]; in the assay on Hek293T, 1.62% [at 11.6 µM]; in the assay on JEG-3, -0.757% [at 11.6 µM]; with OV90, -1.88% [at 11.6 µM]; in the assay on PA-1, 3.4% [at 11.6 µM]. Also, the values for the activity change, negative = cytotoxicity in the assay with SKOV3, in the assay on Tov-21-G and in the assay with Tov112D were 27% [at 11.6 µM], 5.91% [at 11.6 µM] and 5.36% [at 11.6 µM], respectively. Further, the activity, negative = cell killing in [1] (setting [5]) was -8.14%; in assay [1] (setting [6]), -5.2%; in assay [1] (setting [7]) it was -3.67%; in assay [1] (setting [9]), -24.5%. For the same molecule, the Potency result in the assay with astro is “inactive”.

Take `O=c1ccc2ccccc2o1`: the Potency result with Es-2, with HeLa, in the assay on Hek293T, with JEG-3, in the assay on OV90 and in the assay with PA-1 was “inactive” each time. For the same molecule, the Potency result in the assay with SKOV3, in the assay with Tov-21-G, in the assay on Tov112D and in the assay on astro was “inactive” in each case. Besides, the activity, negative = cell killing in [1] (setting [2]) is -10.7%; in [1] (setting [3]), -11.2%; in assay [1] (setting [8]) it was -35.1%; in [1] (setting [4]) it was 13.9%.

For `CCN1CCN(c2cc3c(cc2F)c(=O)c(C(=O)O)cn3C2CC2)CC1`, the Potency result with Es-2, with HeLa, in the assay with Hek293T, with JEG-3, in the assay with OV90 and with PA-1 was “inactive” in each case. In addition, the Potency result with SKOV3, in the assay on Tov-21-G, in the assay with Tov112D and with astro was “inactive” each time. In addition, the activity, negative = cell killing in assay [1] (setting [2]) is 9.67%; in assay [1] (setting [3]), -1.9%; in assay [1] (setting [8]) it was -9.98%; in assay [1] (setting [4]) it was 17.2%.

Take `O=C1OC2(c3ccc(O)cc3Oc3cc(O)ccc32)c2ccccc21`: the Potency result in the assay with Es-2, in the assay with HeLa, in the assay with Hek293T, in the assay on JEG-3, in the assay on OV90 and in the assay with PA-1 was “inactive” throughout. Further, the Potency entry in the assay with SKOV3, in the assay on Tov-21-G and in the assay on Tov112D was “inactive” throughout. Also, the activity, negative = cell killing is -8.7% and -8.22% in assay [1] (setting [2]); -3.66% and -8.86% in assay [1] (setting [3]); -6.74% in [1] (setting [8]); 11.7% and -10.7% in assay [1] (setting [4]).

`O=C(O)CNC(=O)c1ccccc1`: the Potency result in the assay with Es-2, in the assay with HeLa, in the assay on Hek293T, in the assay with JEG-3, in the assay with OV90 and with PA-1 was “inactive” each time. Further, the Potency entry in the assay on SKOV3, in the assay with Tov-21-G, with Tov112D and with astro was “inactive” each time. Also, the activity, negative = cell killing in [1] (setting [2]) is -9.91%; in assay [1] (setting [3]), -0.469%; in [1] (setting [8]) it was 3.77%; in assay [1] (setting [4]) it was -1.09%.

As for `NC(=O)c1cc[n+](CC2=C(C(=O)[O-])N3C(=O)[C@@H](NC(=O)Cc4cccs4)[C@H]3SC2)cc1`, the Potency result in the assay on Es-2, with HeLa, in the assay on Hek293T, in the assay with JEG-3, in the assay with OV90 and in the assay on PA-1 was “inactive” each time. For the same molecule, the Potency entry in the assay on SKOV3, in the assay on Tov-21-G, in the assay with Tov112D and in the assay on astro was “inactive” each time. For the same molecule, the activity, negative = cell killing in [1] (setting [5]) was -2.18%; in assay [1] (setting [6]), -10.7%; in [1] (setting [7]) it was -13.1%; in assay [1] (setting [9]), -27.6%.

As for `C/C=C/c1ccc(OC)cc1`, the Potency entry in the assay on Es-2, with HeLa, in the assay on Hek293T, in the assay on JEG-3, in the assay with OV90 and in the assay on PA-1 was “inactive” each time. Further, the Potency entry with SKOV3, with Tov-21-G, in the assay on Tov112D and with astro was “inactive” throughout. The activity, negative = cell killing in [1] (setting [2]) was -1.8%; in assay [1] (setting [3]), 3.04%; in assay [1] (setting [8]), -17.3%; in assay [1] (setting [4]), 0.347%.

On to `Cc1ccc(Nc2c(F)cccc2Cl)c(CC(=O)O)c1`, for which the Potency entry with Es-2, in the assay on HeLa, in the assay on Hek293T, with JEG-3, in the assay with OV90 and in the assay with PA-1 was “inactive” each time. In addition, the Potency entry in the assay on SKOV3, with Tov-21-G, in the assay with Tov112D and in the assay with astro was “inactive” each time. In addition, the activity, negative = cell killing is -6.28% in [1] (setting [2]), -3.08% in assay [1] (setting [3]), -32.8% in assay [1] (setting [8]) and -3.92% in assay [1] (setting [4]).

Turning to `CN(C)CC/C=C1/c2ccccc2COc2ccc(CC(=O)O)cc21`, the Potency entry with Es-2, in the assay with HeLa, in the assay on Hek293T, in the assay on JEG-3, with OV90 and in the assay on PA-1 was “inactive” throughout. In addition, the Potency entry in the assay on SKOV3, in the assay with Tov-21-G, in the assay with Tov112D and with astro was “inactive” throughout. In addition, the activity, negative = cell killing is -11.5% in assay [1] (setting [2]), 1.66% in [1] (setting [3]), -15.4% in [1] (setting [8]) and 4.5% in [1] (setting [4]).

Turning to `OCc1ccccc1O`, the Potency entry with Es-2, with HeLa, with Hek293T, with JEG-3, in the assay with OV90 and with PA-1 was “inactive” in each case. The Potency entry in the assay with SKOV3, in the assay with Tov-21-G, in the assay on Tov112D and with astro was “inactive” each time. Also, the activity, negative = cell killing in [1] (setting [2]) is -10.5%; in [1] (setting [3]) it was -12.8%; in assay [1] (setting [8]), -23.4%; in assay [1] (setting [4]), -1.35%.

Regarding `Cc1onc(-c2c(Cl)cccc2Cl)c1C(=O)N[C@@H]1C(=O)N2[C@@H]1SC(C)(C)[C@@H]2C(=O)O`, the Potency entry in the assay on Es-2, in the assay with HeLa, in the assay on Hek293T, in the assay on JEG-3, with OV90 and in the assay with PA-1 was “inactive” each time. Moreover, the Potency entry with SKOV3, in the assay on Tov-21-G, in the assay with Tov112D and with astro was “inactive” each time. The activity, negative = cell killing is -4.57% in assay [1] (setting [2]), -12.2% in [1] (setting [3]), -8.27% in assay [1] (setting [8]) and 12.2% in [1] (setting [4]).
